A short description of experiment [1]: Nuclear factor erythroid 2-related factor 2/antioxidant responsive element (Nrf2/ARE) small molecule agonists: qHTS cell viability counter screen in human keratinocytes (AID 1919968; active = well fitted curve in the direction sought with a large enough effect in the repeat runs; an effect the other way counts as inactive or inconclusive; also: nearly all actives have a fitted effect of over 55% in size; also: potency is read from the fitted curve at half-maximal effect). The method in brief: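 KeratinoSens cells (HaCaT keratinocytes stably carrying an ARE-luciferase reporter) were seeded at 1,500 cells/well and rested 5 h at 37 C/5% CO2. They were then exposed to compounds in DMSO for 23 h. Viability was read by CellTiter-Fluor fluorescence after 1 h.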

Experiment [2] in a line: Nuclear factor erythroid 2-related factor 2/antioxidant responsive element (Nrf2/ARE) small molecule agonists: luciferase reporter gene qHTS assay in human keratinocytes (AID 1919969). Also: nearly all actives have a fitted effect of over 35% in size. Also: potency is read from the fitted curve at half-maximal effect. A general note: Reporter assays use an easily measured gene product as a stand-in for the process of interest.
Experiment [3] deals with Gonadotropin-releasing hormone receptor (Homo sapiens) (UniProt P30968). As to the kind of experiment: Human gonadotropin-releasing hormone receptor (GnRHR) small molecule agonists, calcium flux assay in GnRHR-HEK293 cells (AID 1920063). Also: nearly all actives have a fitted effect of over 35% in size. The method in brief: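 HEK293 cells stably expressing human GnRHR were plated 18 h at 37 °C, loaded with calcium dye 1 h at 37 °C, then given compound in agonist mode; fluorescence (Ex/Em 480/540) read kinetically for 3 min at 1 s intervals.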
Chain of Gonadotropin-releasing hormone receptor (Homo sapiens) (P30968 whole entry, looked up): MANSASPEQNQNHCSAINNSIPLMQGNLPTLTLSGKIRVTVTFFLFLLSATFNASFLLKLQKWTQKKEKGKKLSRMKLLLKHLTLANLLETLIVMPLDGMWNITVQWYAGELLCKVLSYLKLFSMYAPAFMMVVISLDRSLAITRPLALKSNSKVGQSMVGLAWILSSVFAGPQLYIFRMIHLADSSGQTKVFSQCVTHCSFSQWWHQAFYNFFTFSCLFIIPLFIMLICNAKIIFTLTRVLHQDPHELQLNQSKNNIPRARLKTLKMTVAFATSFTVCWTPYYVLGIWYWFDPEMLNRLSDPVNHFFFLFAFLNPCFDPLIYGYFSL
On the technique in general: Calcium flux is commonly read through the fluorescence of an indicator in the cells.

In experiment [4] the target is KiSS-1 receptor (Homo sapiens) (UniProt Q969F8). The experiment is described as follows: Human kisspeptin (KISS1R) small molecule agonists, calcium flux assay in KISS1R-HEK293 cells (AID 1920064; active = well fitted curve in the direction sought with a large enough effect in the repeat runs; an effect the other way counts as inactive or inconclusive). The method in brief:
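HEK293 cells stably expressing human KISS1R were plated 18 h at 37 °C, loaded with calcium dye for 1 h at 37 °C, then given compound by pin tool. Fluorescence (Ex/Em 480/540) was read kinetically for 3 min.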

Experiment [5] can be described thus: G protein-coupled receptor (GPCR) small molecule agonists, calcium flux assay: HEK293 wild type cell line counter screen (AID 1920065). The method in brief:
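Cells were plated and cultured 18 h at 37 C/5% CO2, then loaded with calcium dye for 1 h at 37 C. Compounds in DMSO were pin-transferred in agonist mode, and fluorescence (Ex/Em 480/540) was read kinetically for 3 min at 1 s intervals.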

Experiment [6] is described as follows: p53 small molecule agonists, cell-based qHTS assay with rat liver microsomes: qHTS cell viability counter screen (AID 1963580). Also: nearly all actives have a fitted effect of over 45% in size. The method in brief:
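HCT-116 p53RE-bla, 4,000 cells/well, 5 h pre-incubation; cpd + rat liver microsomes 0.5 mg/mL + NADPH 0.5 mg/mL (final); 16 h, 37 C; CellTiter-Glo, 30 min RT; luminescence.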

The nature of experiment [7]: p53 small molecule agonists, cell-based qHTS assay: qHTS cell viability counter screen (AID 1963581). Also: nearly all actives have a fitted effect of over 45% in size. Also: potency is read from the fitted curve at half-maximal effect. The method in brief: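 p53RE-bla HCT-116 cells were exposed to compounds for 16 h at 37 C; after the beta-lactamase FRET read in the same wells, CellTiter-Glo was added and luminescence (intracellular ATP) read after 30 min at room temperature.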
(qHTS replaces the single test concentration by a dilution series.)

The nature of experiment [8]: p53 small molecule agonists, cell-based qHTS assay (AID 1963582; active = well fitted activation curve with a large enough effect in the signal ratio in the repeat runs, not every such curve was filed as active; the % refers to the signal ratio). In a few lines: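 p53RE-bla beta-lactamase reporter cells rested 5 h at 37 C/5% CO2, then received compounds in DMSO by pin transfer and were incubated 16 h at 37 C. LiveBLAzer B/G FRET substrate was loaded for 2 h at room temperature before fluorescence reading.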
Experiment [9] addresses 5-hydroxytryptamine receptor 2A (Homo sapiens) (UniProt P28223). As to the kind of experiment: 5-hydroxytryptamine receptor 2A (HTR2A) small molecule antagonists, cell-based qHTS assay (AID 1963586). Also: nearly all actives have a fitted effect of over 45% in size. The method in brief: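 Antagonist-mode intracellular calcium assay: DOI (4 nM) added after 5 min compound pre-incubation at room temperature to dye-loaded HTR2A-CHO cells. Fluorescence followed for 3 min, sampled every second.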

Experiment [10] shares this target. The experiment is described as follows: 5-hydroxytryptamine receptor 2A (HTR2A) small molecule agonists, cell-based qHTS assay (AID 1963587). Also: nearly all actives have a fitted effect of over 30% in size. The method in brief:
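Kinetic calcium-flux fluorescence (2 min, 1 sec intervals) after compound addition in agonist mode. HTR2A-CHO cells were cultured 18 h, then dye-loaded 1 h at 37 C.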

The target of experiment [11] is Muscarinic acetylcholine receptor M1 (Homo sapiens) (UniProt P11229). The experiment is described as follows: Cholinergic receptor muscarinic 1 (CHRM1) small molecule antagonists, cell-based qHTS assay (AID 1963588). Also: nearly all actives have a fitted effect of over 40% in size. In a few lines: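 CHRM1-CHO calcium-flux assay, antagonist mode. Cells were seeded 18 h, dye-loaded 1 h at 37 C and given compound for 5 min at RT, then acetylcholine was added at 50nM. FDSS fluorescence was read 3 min; 15 concentrations, three runs.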
Chain of Muscarinic acetylcholine receptor M1 (Homo sapiens) (P11229 whole entry, looked up): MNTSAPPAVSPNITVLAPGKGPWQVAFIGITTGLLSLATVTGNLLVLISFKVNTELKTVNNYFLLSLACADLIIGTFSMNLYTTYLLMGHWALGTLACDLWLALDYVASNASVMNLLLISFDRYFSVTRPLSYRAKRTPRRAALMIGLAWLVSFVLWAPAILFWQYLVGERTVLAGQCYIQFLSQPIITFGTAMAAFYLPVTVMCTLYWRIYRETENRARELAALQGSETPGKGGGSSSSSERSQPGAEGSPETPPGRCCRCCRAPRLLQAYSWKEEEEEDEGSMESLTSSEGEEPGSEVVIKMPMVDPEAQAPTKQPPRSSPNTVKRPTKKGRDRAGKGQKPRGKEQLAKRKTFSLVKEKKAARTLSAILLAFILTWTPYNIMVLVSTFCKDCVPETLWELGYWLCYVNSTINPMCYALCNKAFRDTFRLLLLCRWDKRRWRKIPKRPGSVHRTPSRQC

For experiment [12] the target is unchanged. The experiment is described as follows: Cholinergic receptor muscarinic 1 (CHRM1) small molecule agonists, cell-based qHTS assay (AID 1963589). Also: nearly all actives have a fitted effect of over 35% in size. Also: potency is read from the fitted curve at half-maximal effect. The method in brief: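 CHO cells stably expressing human CHRM1, seeded 18 h at 37 C/5% CO2, dye-loaded 1 h at 37 C, then given compound in agonist mode; intracellular calcium fluorescence read kinetically at 1 s intervals. Fifteen concentrations, three independent runs.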

A short description of experiment [13]: cAMP Responsive Elements (CRE) small molecule agonists, cell-based qHTS assay (AID 1963590). In a few lines:
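CRE-bla HEK 293T cells in DMEM with 10% dialyzed FBS, NEAA, pyruvate and 25 mM HEPES were plated 18 h at 37 C/5% CO2, then exposed to compounds in DMSO for 3 h before LiveBLAzer B/G FRET substrate addition.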

Experiment [14] is described as follows: cAMP Responsive Elements (CRE) small molecule antagonists, cell-based qHTS assay (AID 1963591; active = well fitted inhibition curve with a large enough effect in the signal ratio in the repeat runs, not every such curve was filed as active; the % refers to the signal ratio). The method in brief:
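CRE-bla HEK293T cells were plated 18 h at 37 °C/5% CO2, pinned with compound in DMSO, then stimulated with NKH477 at 0.25 uM final for 3 h. LiveBLAzer B/G FRET substrate was added and plates incubated 2 h at room temperature.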

Experiment [15] concerns the target Beta-2 adrenergic receptor (Homo sapiens) (UniProt P07550). The experiment is described as follows: Adrenergic beta2 receptor (ADRB2) small molecule antagonists, cell-based qHTS assay (AID 1963592). Also: series mostly up to about 92 µM; nearly all actives have a fitted effect of over 50% in size. In a few lines:
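Cells (CHO, stable ADRB2 overexpression) incubated 18-20hr at 37C; compounds added from DMSO; agonist mix (1nM isoproterenol, 100uM IBMX, 25uM Ro-20-1724) added; 0.5hr RT; d2-cAMP and anti-cAMP-cryptate added; 1hr RT; 665/615 nm read.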

The target in experiment [16] is D(2) dopamine receptor (Homo sapiens) (UniProt P14416). As to the kind of experiment: Dopamine D2 receptor (DRD2) small molecule agonists, cell-based qHTS assay (AID 1963594). Also: nearly all actives have a fitted effect of over 35% in size. The method in brief:
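cAMP accumulation in DRD2-HEK293 cells measured by HTRF after 1 h detection; compounds added 10 min before NKH477 (200nM […]) forskolin-analogue stimulation, 30 min at room temperature, with Ro20-1724 present at 0.1 mM final.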

For experiment [17] the target is unchanged. The experiment is described as follows: Dopamine D2 receptor (DRD2) small molecule antagonists, cell-based qHTS assay (AID 1963595; active = well fitted inhibition curve with a large enough effect in the signal ratio in the repeat runs, with a control signal flat; the % refers to the signal ratio). In a few lines: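 Antagonism was scored as restored cAMP in HEK293-DRD2 cells. These cells were stimulated with 200 nM NKH477 and 12 nM quinpirole for 30 min at room temperature, in the presence of 0.1 mM Ro20-1724.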
The nature of experiment [18]: p53 small molecule agonists, cell-based qHTS assay with rat liver microsomes (AID 1963578). The method in brief:
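Agonist mode in p53RE-bla reporter cells, with compounds co-incubated 16 h at 37 C alongside 0.5 mg/mL rat liver microsomes and 0.5 mg/mL NADPH (final), followed by a 2 h LiveBLAzer detection step.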

For experiment [19], the target named is Beta-2 adrenergic receptor (Homo sapiens) (UniProt P07550). As to the kind of experiment: Adrenergic beta2 receptor (ADRB2) small molecule agonists, cell-based qHTS assay (AID 1963593).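 Also: CHO cells stably overexpressing human ADRB2.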 The method in brief:
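CHO cells stably over-expressing ADRB2 were plated overnight at 37C, then dosed with compounds plus a stimulation mix containing 100uM IBMX and 25uM Ro-20-1724 for 0.5hr at room temperature. cAMP was measured by HTRF competition, 1hr.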

A short description of experiment [20]: p53 small molecule agonists, cell-based qHTS assay with human liver microsomes: qHTS cell viability counter screen (AID 1963579). Also: nearly all actives have a fitted effect of over 45% in size. Also: potency is read from the fitted curve at half-maximal effect. The method in brief:
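Metabolically activated exposure: compounds, human liver microsomes and NADPH (0.5 mg/mL final apiece) were added to p53RE-bla cells seeded 5 h earlier, left 16 h at 37 C, and then assessed for viability by CellTiter-Glo luminescence.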

Each structure is given as a SMILES string. Values without a mark were called inactive. Records with an inconclusive call do not appear. The source made the active and inactive calls. Unless noted, calls follow the shape of the full dose curve.

Chain of 5-hydroxytryptamine receptor 2A (Homo sapiens) (P28223 whole entry, looked up): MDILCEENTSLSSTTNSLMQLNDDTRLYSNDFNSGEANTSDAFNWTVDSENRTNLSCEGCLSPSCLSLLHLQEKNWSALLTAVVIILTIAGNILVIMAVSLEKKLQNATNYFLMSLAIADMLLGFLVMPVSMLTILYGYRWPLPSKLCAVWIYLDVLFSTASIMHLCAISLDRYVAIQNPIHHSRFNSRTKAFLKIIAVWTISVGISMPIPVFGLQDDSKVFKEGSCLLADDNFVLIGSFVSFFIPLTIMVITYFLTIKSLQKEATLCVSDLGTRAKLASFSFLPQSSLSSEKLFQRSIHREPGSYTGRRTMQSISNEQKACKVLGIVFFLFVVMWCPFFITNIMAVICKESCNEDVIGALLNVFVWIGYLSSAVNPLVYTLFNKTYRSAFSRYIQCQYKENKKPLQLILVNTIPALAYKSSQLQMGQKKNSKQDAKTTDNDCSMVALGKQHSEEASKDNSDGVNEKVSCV
Chain of Beta-2 adrenergic receptor (Homo sapiens) (P07550 whole entry, looked up): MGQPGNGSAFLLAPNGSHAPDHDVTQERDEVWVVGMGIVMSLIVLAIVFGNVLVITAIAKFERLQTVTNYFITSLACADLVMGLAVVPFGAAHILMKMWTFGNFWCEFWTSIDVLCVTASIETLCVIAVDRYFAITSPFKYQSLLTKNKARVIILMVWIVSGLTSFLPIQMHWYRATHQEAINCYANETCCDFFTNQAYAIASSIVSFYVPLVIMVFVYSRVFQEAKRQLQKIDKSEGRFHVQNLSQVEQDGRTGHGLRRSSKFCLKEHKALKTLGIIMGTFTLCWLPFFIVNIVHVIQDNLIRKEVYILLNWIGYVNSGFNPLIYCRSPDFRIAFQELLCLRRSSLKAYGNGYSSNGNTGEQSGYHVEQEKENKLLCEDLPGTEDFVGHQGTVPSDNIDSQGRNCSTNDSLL
Chain of KiSS-1 receptor (Homo sapiens) (Q969F8 whole entry, looked up): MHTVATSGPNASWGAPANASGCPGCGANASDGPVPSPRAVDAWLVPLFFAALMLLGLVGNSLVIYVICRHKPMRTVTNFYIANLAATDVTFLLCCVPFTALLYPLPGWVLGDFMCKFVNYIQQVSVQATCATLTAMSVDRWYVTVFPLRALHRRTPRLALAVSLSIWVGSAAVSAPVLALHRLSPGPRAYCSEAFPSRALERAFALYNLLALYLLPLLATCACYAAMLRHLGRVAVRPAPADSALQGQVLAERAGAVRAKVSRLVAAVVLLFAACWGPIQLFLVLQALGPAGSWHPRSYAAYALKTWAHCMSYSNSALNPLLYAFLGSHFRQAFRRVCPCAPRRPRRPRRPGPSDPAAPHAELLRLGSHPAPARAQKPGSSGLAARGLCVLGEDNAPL
Chain of D(2) dopamine receptor (Homo sapiens) (P14416 whole entry, looked up): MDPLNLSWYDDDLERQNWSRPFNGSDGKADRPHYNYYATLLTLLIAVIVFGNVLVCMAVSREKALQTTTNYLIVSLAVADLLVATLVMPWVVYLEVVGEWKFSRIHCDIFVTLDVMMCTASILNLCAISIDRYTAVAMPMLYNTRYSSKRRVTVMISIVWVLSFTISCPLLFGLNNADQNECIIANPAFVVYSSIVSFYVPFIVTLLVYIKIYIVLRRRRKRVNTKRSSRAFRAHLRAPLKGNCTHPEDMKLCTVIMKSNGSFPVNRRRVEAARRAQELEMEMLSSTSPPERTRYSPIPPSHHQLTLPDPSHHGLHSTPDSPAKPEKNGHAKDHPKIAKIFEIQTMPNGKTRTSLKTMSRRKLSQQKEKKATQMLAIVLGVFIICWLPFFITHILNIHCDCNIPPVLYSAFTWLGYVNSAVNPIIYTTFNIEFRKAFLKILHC

As for `COc1nccnc1CC(C)C`, the Potency result in experiment [1], in [2], in [3], in [4], in [5] and in [6] was “inactive” throughout. Also, the Potency entry in experiment [7], in [8], in experiment [9], in [10], in experiment [11] and in [12] was “inactive” throughout. Also, the Potency entry in [13], in experiment [14], in experiment [15], in [16] and in experiment [17] was “inactive” throughout.

As to `CC[C@]1(O)C[C@H]2CN(CCc3c([nH]c4ccccc34)[C@@](C(=O)OC)(c3cc4c(cc3OC)N(C=O)[C@H]3[C@@](O)(C(=O)OC)[C@H](OC(C)=O)[C@]5(CC)C=CCN6CC[C@]43[C@@H]65)C2)C1`, the Potency result in [1], in experiment [3], in experiment [4], in [5], in experiment [18] and in experiment [15] was “inactive” in each case. Besides, the Potency entry in [19] and in [17] was “inactive” in each case. Besides, in experiment [2], the Potency is 0.596 µM (active).

For `COCCOC(=O)CC#N`, the Potency entry in experiment [1], in [2], in [3], in experiment [4], in experiment [5] and in [20] was “inactive” each time. Besides, the Potency result in [7], in [8], in experiment [9], in [10], in experiment [11] and in [12] was “inactive” in each case. The Potency result in experiment [13], in experiment [14], in [15], in experiment [19], in experiment [16] and in [17] was “inactive” each time.

As to `CNC(=S)NN`, the Potency was 12.2 µM (active) in experiment [1] and 6.11 µM (active) in [2]. Moreover, the Potency entry in experiment [3], in experiment [4], in [5], in experiment [18], in experiment [7] and in [9] was “inactive” in each case. Moreover, the Potency entry in experiment [10], in experiment [11], in experiment [12], in [13], in experiment [15] and in experiment [17] was “inactive” in each case.

For the molecule `O=C(O)Cc1cc(I)c(Oc2cc(I)c(O)c(I)c2)c(I)c1`, the Potency result in experiment [1], in [3], in experiment [4], in experiment [5], in experiment [6] and in [11] was “inactive” throughout. Also, the Potency entry in [12], in [15], in experiment [16] and in experiment [17] was “inactive” in each case. Moreover, the values for the Potency in experiment [2], in experiment [20] and in experiment [7] were 30 µM (active), 17.9 µM (active) and 22.5 µM (active), respectively.

Take `c1ccc(C[n+]2cccc3ccccc32)cc1`: the Potency entry in experiment [1], in [2], in [3], in [4], in experiment [5] and in [20] was “inactive” each time. Further, the Potency entry in experiment [6], in [8], in experiment [9], in experiment [10], in experiment [11] and in experiment [12] was “inactive” throughout. Moreover, the Potency result in experiment [13], in experiment [14], in experiment [15], in [16] and in experiment [17] was “inactive” each time.

For the molecule `O=C(Cl)c1cc(Cl)cc(Cl)c1`, the Potency entry in experiment [1], in experiment [2], in [3], in experiment [4], in experiment [5] and in [20] was “inactive” throughout. Further, the Potency entry in experiment [7], in [8], in experiment [9], in experiment [10], in [11] and in experiment [12] was “inactive” each time. For the same molecule, the Potency result in experiment [13], in [15], in experiment [19], in experiment [16] and in experiment [17] was “inactive” throughout.

In the case of `CS(=O)(=O)CCNCc1ccc(-c2ccc3ncnc(Nc4ccc(OCc5cccc(F)c5)c(Cl)c4)c3c2)o1`, the Potency is 29.8 µM (active) in [1] and 0.012 µM (active) in experiment [12]. Also, the Potency result in experiment [2], in experiment [3], in experiment [4], in experiment [5], in experiment [20] and in experiment [6] was “inactive” each time. Also, the Potency entry in [7], in experiment [9], in [10], in [11], in experiment [15] and in experiment [16] was “inactive” throughout. In addition, the Potency result in experiment [17] was “inactive”.

Take `CC1=CCCC(C)(C)C12CCC(C)O2` (stereo unspecified): the Potency entry in experiment [1], in experiment [2], in [3], in experiment [4], in [5] and in experiment [20] was “inactive” in each case. Besides, the Potency entry in experiment [6], in experiment [7], in experiment [8], in [10], in [11] and in experiment [12] was “inactive” each time. Further, the Potency result in experiment [13], in [14], in experiment [15] and in [16] was “inactive” throughout.

Source of the values: PubChem BioAssay (Tox21).
